Compounds with a hit are over-represented: about 7% of the library has one in this group of screens.
DRD3 antagonist: qHTS of D3 Dopamine Receptor Antagonist: qHTS. D3R cells, DiscoveRx beta-arrestin luminescence, antagonist mode; stronger effect = lower value. max response, negative = inhibition, %. D(3) dopamine receptor (Homo sapiens), P35462. 360,000 compounds, 2.5% hits; in the data active = max response below about -50%; inconclusive = no clear call, values can overlap the other calls; also: % is scaled to controls: 0 for no effect and ±100 for the full control effect
Target sequence (P35462 whole entry, looked up): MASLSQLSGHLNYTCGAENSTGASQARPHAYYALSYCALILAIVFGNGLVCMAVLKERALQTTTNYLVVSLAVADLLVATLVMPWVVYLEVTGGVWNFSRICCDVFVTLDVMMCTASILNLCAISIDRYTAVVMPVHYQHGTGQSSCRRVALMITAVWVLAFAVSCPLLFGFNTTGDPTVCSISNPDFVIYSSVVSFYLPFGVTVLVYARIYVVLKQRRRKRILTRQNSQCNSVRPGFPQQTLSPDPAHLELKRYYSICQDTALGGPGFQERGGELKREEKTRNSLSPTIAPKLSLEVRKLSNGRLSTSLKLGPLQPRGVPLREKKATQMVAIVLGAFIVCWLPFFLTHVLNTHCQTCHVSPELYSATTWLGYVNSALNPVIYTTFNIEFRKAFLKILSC
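Cells plated overnight at 1500 cells/well, then exposed to library compounds with dopamine controls for 90 minutes at 37 degrees C. DiscoveRx reagent added for 30–60 minutes at room temperature; luminescence read, quantitative HTS format.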
ATXN2 expr inh: Primary qHTS for Inhibitors of ATXN expression; HEK-293 ATXN2-luciferase reporter, luminescence, 24 h; Potency, µM (highest dose often 57 µM), for the others: top-dose activity change, negative = inhibition, actives largely listed as inhibitors; 360,000 compounds, 0.72% hits; also: potency is read from the fitted curve at half-maximal effect; % is scaled to controls: 0 for no effect and ±100 for the full control effect; nearly all actives have a fitted effect of over 55% in size
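ATXN2-luciferase reporter cells (luciferase flanked by upstream and downstream ATXN2 gene portions) were treated 24 h at 37 °C with compounds at up to 57 uM. SteadyGlo luminescence gave expression; GF-AFC fluorescence gave viability.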
D3 ag: qHTS of D3 Dopamine Receptor Agonist: qHTS; max activation, %; D3R DiscoveRx beta-arrestin cells, luminescence, 90 min; AID 652048, 2013; 410,000 compounds, 0.58% hits; in the data active = max activation above about 30%; also: 0% is about no effect
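Cells at 1500/well, incubated overnight, then treated with pinned compounds (dopamine as control) for 90 min at 37 degrees C. DiscoveRx reagent added for 30 - 60 minutes at room temperature; luminescence read.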
ATXN viability: Viability Counterscreen for Primary qHTS for Inhibitors of ATXN expression. S2 cells (HEK-293 line with an ATXN2-luciferase reporter) viability, CellTiter-Fluor protease fluorescence, 24 h. Potency, µM (top dose mostly 56.7 µM), most hits filed as cytotoxic. 400,000 compounds, 0.49% hits; also: potency is read from the fitted curve at half-maximal effect; nearly all actives have a fitted effect of over 40% in size
Integrin act MD: qHTS for Activators of Integrin-Mediated Alleviation for Muscular Dystrophy. 350,000 compounds, 0.064% hits. Potency, µM (titrated, usually from 38.3 µM), inactives show top-dose activation, hits mostly activators. alpha7betagal myoblasts, beta-gal FDG fluorescence, 48 h;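 also: potency is read from the fitted curve at half-maximal effect; 100% = response of the positive control SU9516; nearly all actives have a fitted effect of over 60% in size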
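Alpha7betagal+/- myoblasts (passage 13) were plated 16-24 hr, then exposed to compounds (1:260 dilution of DMSO stock) for 48 hours at 37C. After MPER lysis, β-galactosidase reporter activity was read as FDG fluorescence (ex 480/em 540) after 30 minutes.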
IL1B secr inh: qHTS for Inhibitors of Inflammasome Signaling: IL-1-beta AlphaLISA Primary Screen. THP-1 LPS/ATP IL-1B secretion, AlphaLISA, 16 h; stronger effect = lower value. activity change, % at 57.5 µM. 360,000 compounds, 4.7% hits; in the data active = activity change below about -50%; inconclusive = mostly about -30% to -49%; also: % is scaled to controls: 0 for no effect and ±100 for the full control effect
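THP-1 cells pretreated 1 hr with compounds (up to 57.5 uM final), then stimulated with LPS (250 ng/mL final) plus ATP (1.25 mM final); secreted IL-1B measured by AlphaLISA after 16 hr, decreased signal indicating inhibition.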
The depositor's hits bear a star; i = inactive; ? = inconclusive; / = no result shown; [ ] = another dose, or the depositor's remark. Unless noted, calls follow the shape of the dose curve; as a rule, active = well fitted curve in the direction sought with a large enough effect; inconclusive = small, poorly fitted or top-dose-only effect, or another doubt; inactive = no such curve, though single readings can be large; an effect the other way counts as inactive or inconclusive.

SMILES	DRD3 antagonist	ATXN2 expr inh	D3 ag	ATXN viability	Integrin act MD	IL1B secr inh
CC(Sc1ccccc1)C(=O)N1CCN(S(=O)(=O)c2ccccc2F)CC1 (stereo not drawn)	-15	-5%	-18	i	14%	-7
COc1ccc(N(C)C2=NS(=O)(=O)c3ccccc32)cc1	?	-24%	1	i	5%	44
COc1ccc([C@@H]2[C@@H]3C(=O)N(C(C)(C)C)C(=O)[C@@H]3[C@]3(CC(C)C)C(=O)N(c4ccc(C(F)(F)F)cc4)C(=O)N23)cc1	0	-1%	-20	i	22%	8
COCCCNC(=O)c1ccc(CN2CCc3ccccc3C2)cc1	?	-16%	-19	i	11%	21
Cc1ccc(C(=O)N2CCN(CCNC(=O)C(=O)NC(C)C)CC2)cc1	-21	1%	-12	i	-17%	3
CC1CCN(C(=O)CSc2nc(-c3ccc(F)cc3)cc(C(F)(F)F)n2)CC1	/	5%	4	i	/	/
CCOc1ccccc1-c1nc(-c2cc3ccccc3nc2OC)no1	28	-7%	34*	i	-15%	-5
Nc1nc(OCc2ccccc2)c2[nH]cnc2n1	-121*	14%	-96	i	/	-22
CC(=O)N1Cc2cc(C(=O)NCC(F)(F)F)nc(-c3cccc(-c4cc5ccccc5o4)c3)c2[C@@H]1CCO	-1	-10%	55*	i	/	24
Fc1cccc(NC(=S)NCCc2ccccc2)c1	11	7%	5	i	-52%	-10
CCN(CC)CC#CCC(C)(c1ccccc1)c1ccccc1	-55*	?	-54	?	0%	?
COc1cc2c(C#N)c(N3CCCCC3)nc(N)c2c(N)n1	17	49%	2	?	8%	?
CCCCn1nnnc1C(c1cc2ccccc2o1)N(CCC#N)Cc1ccccc1 (stereo not drawn)	-53*	14%	-12	i	/	-17
NCC1CCC(C(=O)Oc2ccc(CCC(=O)O)cc2)CC1 (stereo not drawn)	29	-11%	1	i	/	11
C(=C\c1ccccc1)/CN1CCN(Cc2nc(Cc3ccccc3)no2)CC1	-3	/	-5	i	23%	0
O=C(NCCc1ccccc1)c1ccc2c(c1)S(=O)(=O)c1ccccc1C2=O	12	0%	30	i	12%	-7
CCN1CCN(c2ccc(Cl)cc2NC(=O)c2ccco2)CC1	-21	/	-5	i	-54%	-62*
COc1ccc(CN(Cc2cccn2C)C(=O)c2cc3cc(OC)ccc3[nH]2)cc1	?	-9%	0	?	4%	-81*
C=CCN(CC=C)CCOc1cc(C)ccc1[N+](=O)[O-]	?	/	-11	i	-11%	12
CSc1ccc(CNCCCSc2ncccn2)cc1	?	-10%	-9	i	-34%	-68*
CCO[C@H]1c2c(ccc3ccc(=O)oc23)OC(C)(C)[C@@H]1O	6	6%	8	i	-7%	1
Cc1oc(-c2cccc(F)c2)nc1CN1CCCN(C(=O)c2ccco2)CC1	-62*	-12%	-17	i	-13%	33
C/C(CC(=O)Nc1cc(Cl)ccc1C)=N\NC(=O)C(=O)N1CCCC1	-6	2%	-7	i	-17%	21
Cc1c(NC(=O)/C(C#N)=C/c2ccc(-c3ccccc3Cl)o2)c(=O)n(-c2ccccc2)n1C	-3	-13%	-6	?	7%	-73*
CCOC(=O)CCN(Cc1ccccc1)S(=O)(=O)c1csc(C(N)=O)c1	4	-6%	2	i	-6%	7
SMILES	DRD3 antagonist	ATXN2 expr inh	D3 ag	ATXN viability	Integrin act MD	IL1B secr inh
Cc1cccc(-n2c(N)c(C(=O)NCCN3CCOCC3)c3nc4ccccc4nc32)c1	44	-12%	3	?	-6%	-64*
CC(C)(C)c1cc(CSC(=S)NC2CCS(=O)(=O)C2)c(Br)c(C(C)(C)C)c1 (stereo not drawn)	11	/	0	i	-38%	-58*
CCn1c(=O)[nH]c2ccccc2c1=O	-56*	-8%	-8	i	15%	18
Cc1sc(NC(=O)c2ccco2)nc1-c1ccc2c(c1)CC(C)N2C(=O)C1CC1 (stereo not drawn)	27	?	42*	/	-5%	-73*
CCN(CC)c1ccc(NC(=O)c2ccccc2Br)cc1S(=O)(=O)Nc1ccccc1OC	?	-9%	-11	i	0%	-60*
O=C(CCC(=O)Nc1ccc(F)cc1)N/N=C/c1cc([N+](=O)[O-])ccc1O	-70*	?	-17	?	0%	23
Cc1ccc(-c2csc3ncnc(NCCN4CCOCC4)c23)cc1	-10	12%	5	i	-7%	-65*
CC(=O)Nc1ccc(CNc2nc(NC(C)C)nc3ccsc23)cc1	-7	4%	0	i	/	-90*
CCc1nn2c(=O)c(S(=O)(=O)Nc3ccc(Cl)cc3)c(C)nc2s1	9	-11%	2	i	-16%	10
Cc1ccc(C(=O)NCC(=O)NCc2ccccc2F)s1	-9	-7%	-1	i	-6%	21
O=C(COc1ccccc1)NC(NC(=S)Nc1ccccc1O)C(Cl)(Cl)Cl (stereo not drawn)	-2	-9%	0	?	-3%	-4
Cc1cnc(NC(=O)CSc2nnc(C)n2N)s1	-24	7%	-12	i	14%	-3
CCc1ccc(C(=O)N/N=C(\C)c2ccncc2)s1	-17	57%	-6	i	15%	-11
CC(C)C[C@@H](CN1CCC[C@H]1CN1C(=O)C(=O)NC[C@@H]1Cc1ccc(O)cc1)N1C[C@H](Cc2ccccc2)N(CC2CCCCCC2)C(=O)C1=O	-2	?	-7	?	/	-91*
CCN(C[C@H]1N[C@@](CC)(C(=O)OC)[C@H]2C(=O)N(Cc3ccccc3)C(=O)[C@@H]12)C(=O)c1ccc(C)cc1	82	-5%	55*	?	-9%	0

Source: PubChem (National Center for Advancing Translational Sciences (NCATS))
